An excerpt weighted towards active compounds, which were near 2.4% of everything screened.
D2 PAM-1 – HTS Assay for Positive Allosteric Modulators of the Human D2 Dopamine Receptor: Primary Screen for Potentiators | D(2) dopamine receptor (Homo sapiens), P14416 | HEK293 T-REx D2, calcium flux, EC20 dopamine potentiation | potentiation, % at 10 µM | actives 0.34% (n = 340,000) | AID 485347, 2010;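 active = potentiation over 3 SD above the plate norm, cut at about 30% in these data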
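Tetracycline-induced Hek293 Trex D2 cells, force-coupled to calcium, loaded with no-wash calcium dye. Compound added with 180 s kinetic read for agonism, then EC20 dopamine and a further 180 s read for potentiation.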
D2 PAM-2 – Beta-Arrestin HTS for Positive Allosteric Modulators of the Human D2 Dopamine Receptor: Potentiators | DiscoveRx D2 beta-arrestin cells, luminescence, 90 min; 100% = 57 uM dopamine signal | potentiation, % (concentration not given with the values) | actives 0.23% (n = 360,000); in the data active = potentiation above about 50%; inconclusive = mostly about 30% to 49%
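PathHunter D2 cells, attached overnight at 37 deg C, received compound in DMSO plus dopamine at EC20 (50 nM final) for 90 min at 37 deg C. Beta-arrestin recruitment was read as luminescence after 1 h with detection reagent at ambient temperature.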
D2 ag-1 – HTS Assay for Allosteric Agonists of the Human D2 Dopamine Receptor: Primary Screen for Agonists; activation, % at 2 µM; actives 0.53% (n = 340,000); HEK293 T-REx D2 cells, calcium flux agonist mode;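 active = activation over 3 SD above normal in the single-dose calcium agonist read, cut at about 30% in these data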
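Calcium-flux readout, 1 cycle/sec over 180 s following compound pin transfer, in inducible HEK293 Trex D2 cells (force-coupled); dopamine controls included. Positive calcium responses during this window marked compounds as potential agonists.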
D2 antag – HTS Assay for Allosteric Antagonists of the Human D2 Dopamine Receptor: Primary Screen for Antagonists; D(2) dopamine receptor (Homo sapiens), P14416; HEK293 TREx D2 cells, calcium flux, dopamine EC80; inhibition, % at 10 µM; actives 2% (n = 340,000); AID 485344, 2010; in the data active = inhibition above about 30%; inactive = below that, where a call was filed
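Cells plated overnight at 30 C with tetracycline; no-wash calcium dye, 30–90 min RT; 10 s baseline; compound pinned; 180 s read; EC80 dopamine added; another 180 s read.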
D2 ag-2 – Beta-Arrestin HTS for Positive Allosteric Modulators of the Human D2 Dopamine Receptor: Agonists; D(2) dopamine receptor (Homo sapiens), P14416; DiscoveRx PathHunter D2 beta-arrestin, luminescence, 90 min; 100% = 57 uM dopamine signal; activation, % (concentration not given with the values); actives 0.084% (n = 360,000); AID 624465, 2012; in the data active = activation above about 40%; inconclusive = between about 15% and that limit
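DiscoveRx PathHunter D2 beta-arrestin cells (2,100/well) attached overnight, then compound-stimulated 90 min at 37 C in HBSS/10 mM HEPES/0.1% Tween-20 buffer; beta-galactosidase complementation read by luminescence after 1 h at ambient temperature. Dopamine 57 uM final (EC100) as control.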
D3 arrestin ag – qHTS of D3 Dopamine Receptor Agonist: D3 Dopamine Receptor B-arrestin Agonist Confirmatory Assay; shares compounds with D2 ag-1; DiscoveRx D3 beta-arrestin cells, luminescence, 90 min; Potency, µM (titrated, usually from 76.9 µM), hits mostly activators; actives 4% (n = 2,300); AID 720506, 2013; note: nearly all actives have a fitted effect of over 70% in size
Target sequence (P35462 whole entry, looked up): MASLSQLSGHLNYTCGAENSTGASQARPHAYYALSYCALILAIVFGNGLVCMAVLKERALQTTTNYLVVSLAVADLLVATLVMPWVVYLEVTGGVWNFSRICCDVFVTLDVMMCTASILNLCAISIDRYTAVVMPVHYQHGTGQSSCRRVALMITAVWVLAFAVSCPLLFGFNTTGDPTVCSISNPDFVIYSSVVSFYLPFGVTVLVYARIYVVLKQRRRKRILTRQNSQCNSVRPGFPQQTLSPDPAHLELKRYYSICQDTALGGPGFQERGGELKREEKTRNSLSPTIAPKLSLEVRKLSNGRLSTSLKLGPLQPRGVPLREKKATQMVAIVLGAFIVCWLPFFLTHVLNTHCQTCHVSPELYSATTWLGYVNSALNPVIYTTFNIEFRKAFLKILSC
D2 ag-3 – qHTS of D3 Dopamine Receptor Agonist: D2 Dopamine Receptor B-arrestin Agonist Counterscreen; shares compounds with D2 ag-1; DiscoveRx PathHunter D2 beta-arrestin, luminescence, 90 min; response scale: percent relative to full dopamine signal; Potency, µM (doses to about 76.9 µM), hits mostly activators; actives 5.9% (n = 2,300); AID 720507, 2013; note: nearly all actives have a fitted effect of over 70% in size
Large screens that a line does not name were inactive (follow-up assays come after a bar, where shown). Unless noted, calls come from the whole dose curve; as a rule, active = well fitted activation curve with a large enough effect; inconclusive = small, poorly fitted or top-dose-only effect; inactive = flat fitted curve, though single readings scatter.

CCCCN(C)C(=O)c1ccc2c(c1)NC(=O)C(CC(C)C)N2 (stereo not drawn)	none (no result: D2 PAM-2, D2 antag, D2 ag-2)
NC(=O)c1ccc(N=Cc2c(O)ccc3ccccc23)cc1	none (no result: D2 PAM-1, D2 ag-1, D2 antag)
CC(C)(C)OC(=O)N1CCN(C(=O)c2[nH]cnc2C(=O)Nc2ccc(Cl)cc2)CC1	none (no result: D2 PAM-1, D2 ag-1, D2 antag)
Cn1ccc(C(=O)Nc2ccc3c(c2)OCCO3)n1	none | D3 arrestin ag inactive | D2 ag-3 inactive
CC(=O)CC(C)(C)NC(C)=S	D2 ag-1 34 | D3 arrestin ag inactive | D2 ag-3 inactive
COc1ccc(/C=N/NC(=O)CNC(=O)/C=C/c2ccccc2OC)cc1	none
Cc1ccc(CNC(=O)c2cc3c(s2)CS(=O)(=O)C3)cc1	none
Cc1cc(N2CCCC2)ccc1/C=C1\NC(=S)N(C)C1=O	D2 ag-1 36
Clc1cccc(OCCN2CCN(CCOc3cccc(Cl)c3)CC2)c1	D2 ag-1 74.0, D2 antag 92.6, D2 ag-2 inconclusive | D3 arrestin ag inconclusive | D2 ag-3 inactive
O=C1CC2(CCN1)CCN(Cc1ccccc1)CC2	none (no result: D2 PAM-1, D2 ag-1, D2 antag)
CC(C)OCc1cc(CN2CCN(c3ccccc3)CC2)c(O)c2ncccc12	none (no result: D2 PAM-2, D2 antag, D2 ag-2)
CN(Cc1ccccc1)C(=O)c1ccc(NC(=O)Cc2cccc(NC(=O)C3CCN(C(=O)C4CCC4)CC3)c2)cc1	none | D3 arrestin ag inactive | D2 ag-3 inactive

Source: PubChem (National Center for Advancing Translational Sciences (NCATS))
